The list is not random: actives were taken first. Their share in the collection is about 10%.
JMJD2A Tudor – qHTS Assay for Inhibitors of JMJD2A-Tudor Domain. AlphaScreen JMJD2A-Tudor / H3K4me3 peptide binding. Potency, µM (doses to about 114 µM), for the others: at the highest dose activity change, negative = inhibition, actives largely listed as inhibitors. 4.4% of 390,000 active. Lysine-specific demethylase 4A (Homo sapiens), O75164; note: % is set by controls: 0 for no effect and ±100 for the full control effect; nearly all actives have a fitted effect of over 50% in size
BAZ2B block – qHTS Assay for Inhibitors of BAZ2B; Bromodomain adjacent to zinc finger domain protein 2B (Homo sapiens), Q9UIF8; AlphaScreen BAZ2B-H3K14Ac peptide displacement; Potency, µM (titrated, usually from 114 µM), inactives show at the top dose activity change, negative = inhibition, usual class: inhibitors; 4.4% of 360,000 active; AID 504333, 2011; note: % is set by controls: 0 for no effect and ±100 for the full control effect; nearly all actives have a fitted effect of over 60% in size
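Multi-concentration screen (max 110 uM) measuring displacement of acetylated histone H3 peptide from BAZ2B by AlphaScreen, using 50 nM protein, 50 nM peptide and 10 ug/mL streptavidin donor plus Ni-chelate acceptor beads.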
G9a inh – qHTS Assay for Inhibitors of Histone Lysine Methyltransferase G9a. G9a H3K9 monomethylation, AlphaScreen, 2 h. Histone-lysine N-methyltransferase EHMT2 (Homo sapiens), Q96KQ7. 8.8% of 350,000 active. Potency, µM (top dose mostly 102 µM), without a hit: at the top dose activity, negative = inhibition, most hits filed as inhibitors; note: % is set by controls: 0 for no effect and ±100 for the full control effect; nearly all actives have a fitted effect of over 75% in size
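Compounds were preincubated with 20 nM G9a for 15 min, after which biotinylated H3K9 peptide (500 nM) and SAM (20 uM) started a 2 h room-temperature reaction. Monomethylated product was quantified by antibody-based AlphaScreen chemiluminescence.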
HP1b binding inh – HTS for Inhibitors of HP1-beta Chromodomain Interactions with Methylated Histone Tails; Chromobox protein homolog 1 (Homo sapiens), P83916; AlphaScreen HP1-beta / biotin-H3K9me3 peptide binding; Potency, µM (series often up to 114 µM), for inactives: at the highest dose activity change, negative = inhibition, hits mostly inhibitors; 0.56% of 390,000 active; note: nearly all actives have a fitted effect of over 70% in size
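AlphaScreen: HP1-beta (50 nM) preformed 30 min with biotin-H3(1-18)K9me3 peptide (50 nM) in PBS pH 7.4, 0.01% Tween-20. Compound added for 30 min at RT, then streptavidin donor/nickel chelate acceptor beads (10 ug/mL) for 30 min.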
GLS inh – qHTS for Inhibitors of Glutaminase (GLS); Glutaminase kidney isoform, mitochondrial (Homo sapiens), O94925; GLS enzymatic activity, qHTS titration; Potency, µM (doses to about 45.5 µM), inactives show at the top dose activity change, negative = inhibition, usual class: inhibitors; 0.21% of 410,000 active; AID 624170, 2012; note: % is set by controls: 0 for no effect and ±100 for the full control effect
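Human kidney-isoform GLS in 45 mM KH2PO4 pH 8.2, 0.02% Tween-20, with compound, started with 1mM L-Glutamine (added stock). Glutamate oxidase/HRP/Amplex red coupled fluorescence read at start and after 30 min at RT.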
Numbers without * were called inactive; ? = inconclusive; nt = not tested or not shown; [ ] = another dose, or the depositor's remark. Calls come from the whole dose curve; as a rule, active = well fitted curve in the direction sought with a large enough effect; inconclusive = small, poorly fitted or top-dose-only effect, or another doubt; inactive = no such curve, though single readings can be large; an effect the other way counts as inactive or inconclusive. Potency is the fitted concentration of half-maximal effect.

SMILES | JMJD2A Tudor | BAZ2B block | G9a inh | HP1b binding inh | GLS inh
CCC1(c2ccc(F)cc2)NC(=O)N(CC(=O)c2cc(C)n(C3CC3)c2C)C1=O (centres undefined) | -35% | -39% | 50µM* | -25% | -1%
COC(=O)c1cnn(-c2ccc(C(=O)Nc3cccc(C(C)=O)c3)cc2)c1N | -25% | 1% | 4%[12.7 µM] | 76% | -4%
COc1ccc(CCNCC(=O)Nc2ccc(C)c(S(=O)(=O)N(C)C)c2)cc1OC | ? | 22µM* | 22µM* | -20% | 6%
CC(C)(C)OC(=O)N1CCC(c2cc(=O)n3[nH]cc(C(=O)Nc4ccc(F)c(Cl)c4)c3n2)CC1 | -18% | -2% | -42% | 9%[57 µM] | ?
O=C(Nc1cc2c3c(c1)C1CCCC1CN3CC1CCCC21)c1ccccc1 (centres undefined) | ? | 28µM* | 8.9µM* | ? | ?
CCSc1nc2n(n1)C(c1ccc(C(=O)O)cc1)C(C(=O)Nc1ccccc1C)=C(C)N2 (centres undefined) | -15% | -14% | -2%[59 µM] | 51% | 28%
CCCn1c(N)c(N(CCOC)C(=O)Cc2ccc(S(=O)(=O)N3CCOCC3)s2)c(=O)[nH]c1=O | -34% | 0% | 50µM* | 15% | 7%
COc1ccc(-c2cn3cc(C)ccc3n2)cc1F | 20µM* | ? | 3%[12.7 µM] | -16% | -13%
CCOC(=O)c1noc2nc(C)n(CC(=O)Nc3cc(Cl)ccc3OC)c(=O)c12 | -18% | -3% | 14%[59 µM] | 23%[57 µM] | -13%
COc1ccccc1N1CCN(/N=C/C=C/c2ccccc2[N+](=O)[O-])CC1 | 20µM* | 11µM* | 11µM* | ? | -5%
O=C(O)c1ccc2c(c1)C1C=CCC1C(c1cc3c(cc1Br)OCO3)N2 (centres undefined) | -29% | -34% | -45% | 4% | 15%
O=c1[nH]nc(SCc2ccccc2)c(=O)[nH]1 | -9% | -6% | ? | 26% | -1%
COc1cccc(OC)c1C(=O)NC1C(=O)N2C1SC(C)(C)C2C(=O)O (centres undefined) | nt | nt | -5%[2.33 µM] | nt | -6%
CCc1ccc(C2C(C#N)=C(N)SC(N)=C2C#N)cc1 | ? | ? | 8.9µM* | 4% | -15%
CCCCN1C(=O)C(=Nc2cccc3cnccc23)c2ccccc21 | ? | 28µM* | 45µM* | ? | 29%
Cc1noc(C)c1C(=O)OC(C)C(=O)c1ccc(C(C)(C)C)cc1 (centres undefined) | nt | nt | nt | nt | 0%
C=CCn1c(COc2ccccc2)nnc1SC(C)C(=O)N/N=C/c1cc(Cl)ccc1O (centres undefined) | -17%[11.4 µM] | 3% | 28%[59 µM] | ? | 18%
CC(NC(=O)Nc1ccc(O)cc1)(C(F)(F)F)C(F)(F)F | -16% | 1% | 11µM* | 4% | 43%
NC(C(=O)O)C(O)c1ccc(O)c(O)c1 (centres undefined) | nt | nt | 1.1µM* | nt | 31%
COC(=O)c1ccccc1NC(=S)N(Cc1ccc2c(c1)OCO2)Cc1cc2ccc(OC)cc2[nH]c1=O | -27%[57.1 µM] | ? | 0.28µM* | 28% | 2%
CC(C)[C@@H]1Cc2[nH][nH]c(=O)c2[C@H](C(C)C)O1 | nt | nt | nt | nt | 10%
Cc1cccc(C(=O)NC(=O)Nc2ccc(-n3nc(C(F)(F)F)cc3C(F)(F)F)cc2)c1 | -29% | -14% | 1%[59 µM] | 14% | -1%
CCn1c(-c2ccco2)nc2ccccc21 | -23% | 18% | 6.3µM* | 58% | 6%
COc1cccc(NC(=O)c2cc(-c3ccc(C)o3)nc3ccccc23)c1 | 56µM* | ? | 8.9µM* | 1% | -4%
CC1Cc2cc(/C(O)=C3/C(=O)C(=O)N(CCCn4ccnc4)C3c3cccnc3)ccc2O1 (centres undefined) | 14µM* | ? | 50µM* | 8% | 2%
SMILES | JMJD2A Tudor | BAZ2B block | G9a inh | HP1b binding inh | GLS inh
Cc1csc(NC(=O)CSc2ccc([N+](=O)[O-])cn2)n1 | -27% | -31% | 50µM* | 31% | 3%
NC(=S)N/N=C/c1ccc(-c2ccc([N+](=O)[O-])cc2)o1 | -13% | -29% | 22µM* | 32% | 19%
CN(C)S(=O)(=O)c1cccc(NC(=O)c2ccccc2OCc2ccc(F)cc2)c1 | -14% | 13% | ? | 14% | -3%
COC(=O)c1ccc(Cn2nc(C(F)(F)F)cc2C)cc1 | 26% | 0%[57.1 µM] | 85% | 71% | 0%
CCOCCCNC(=S)N1CCN(Cc2ccco2)CC1 | -100% | 35µM* | 10µM* | 40µM* | 2%
CCOC(=O)C1CSc2[nH]c(=O)sc2C1c1ccccc1 (centres undefined) | -15% | 0% | 45µM* | 34% | 46%
COc1ccc(C(=O)Nn2c(SCc3ccc([N+](=O)[O-])cc3)nc3ccccc3c2=O)cc1 | -14% | -10% | -15% | 16% | -1%
CCOc1ccc2c(c1)[C@@H]1C=CC[C@@H]1[C@H](c1ccccc1Cl)N2 | 45µM* | 28µM* | 11µM* | ? | -21%
c1ccc(CN2CCC3CC2c2c3cccc2N2CCOCC2)cc1 (centres undefined) | nt | nt | nt | nt | 56%
CCc1ccccc1NC(=O)C1CCCN(S(=O)(=O)c2ccc3[nH]c(=O)ccc3c2)C1 (centres undefined) | -21% | ? | -33%[59 µM] | 17% | -10%
Cc1ccc(-c2nn(-c3cccc(F)c3)cc2CN2CCN(c3ccccn3)CC2)o1 | 35µM* | 50µM* | ? | ? | -2%
N#Cc1ccccc1OCCOCCNC1CCCC1 | ? | ? | 10µM* | -28% | 0%
Cc1ccc(C(=O)Oc2ccc(/C=N/NC(N)=O)cc2)cc1 | -7% | ? | 28µM* | 37% | -11%
CCCCn1c(SCc2nc3ccccc3s2)nc2ccccc2c1=O | -11% | 3% | 5%[59 µM] | 83% | 12%
COc1cc(-c2nc3ccccn3c2/N=C/c2cc(OC)c(OC)c(OC)c2)ccc1O | 45µM* | nt | nt | -59% | 20%
O=C(O)CSc1ccccc1C(=O)O | -25% | -10% | 45µM* | 10% | -1%
COc1ccc(CNCc2ccncc2)c(OC)c1 | -13% | 27% | nt | 29% | 0%
Cc1cccc(C)c1OCCCN1CCCC1 | 2.5µM* | 50µM* | 10µM* | ? | -3%
CN(C)C(=O)c1cccc(-c2cnc3c(NC=O)cc(-c4ccccc4F)cn23)c1 | nt | nt | nt | nt | -4%
COc1cc(CNc2ccc(O)cc2)cc(Br)c1OCc1ccccc1F | ? | ? | 11µM* | ? | 26%
Cc1cc(=O)oc2cc(NC(=O)C(C)Oc3ccc(F)cc3)ccc12 (centres undefined) | -19% | 6% | 45µM* | 10% | 0%
C=CCn1c(SCC(=O)Nc2nc(C)cs2)nnc1C(C)NC(=O)c1ccccc1Cl (centres undefined) | 89µM* | -6% | ? | 19% | 6%
CCOc1ccc2nc(NC(=O)Cn3cnc4c3c(=O)n(C)c(=O)n4C)sc2c1 | -28% | -7% | 79µM* | 17% | -2%
Cc1ccc(-c2cnc(SCC(=O)N3CCCc4ccccc43)n2C)cc1 | ? | 28µM* | 11µM* | ? | -9%
